GSH fluor: compound fluoresces at 488/530 nm on GSH beads. 190,000 tested, 0.25% active. fluorescence (KMESF) at 10 µM. GSH beads flow cytometry, compound fluorescence 488/530 nm; stronger effect = higher value. AID 1776; in the data active = fluorescence above about 89;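 also: glutathione beads carrying GST-tagged Bcl family fusion proteins plus one bare bead set; values are compound well signal with DMSO vehicle wells as background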
RGS8-Gao: human RGS8-Galphao interaction regulation; multiplexed bead flow cytometry, RGS8-Galphao binding; actives lie on both sides; response (percent of control binding), % at 10 µM; 220,000 tested, 0.34% active; AID 1423; in the data active = response below about 60% or above about 140%; inactive = in between;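 also: Galphao activated as the GDP aluminium fluoride complex binding bead-coupled RGS8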
Target sequence (P09471 whole entry, looked up): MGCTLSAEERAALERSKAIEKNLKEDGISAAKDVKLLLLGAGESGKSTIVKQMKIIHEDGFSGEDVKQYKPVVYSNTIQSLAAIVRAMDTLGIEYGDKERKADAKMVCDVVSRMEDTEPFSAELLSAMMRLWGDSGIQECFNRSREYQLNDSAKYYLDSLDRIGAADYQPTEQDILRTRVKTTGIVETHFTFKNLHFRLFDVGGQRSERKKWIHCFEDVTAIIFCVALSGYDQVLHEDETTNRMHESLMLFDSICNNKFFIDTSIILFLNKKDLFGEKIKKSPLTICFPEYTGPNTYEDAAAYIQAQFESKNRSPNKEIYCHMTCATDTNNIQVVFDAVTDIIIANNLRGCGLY
RGS4-Gao reg: human RGS4-Galphao interaction regulation; P09471; Multiplexed bead flow cytometry, RGS4-Galphao binding; actives lie on both sides; binding response (% of control), % at 10 µM; 220,000 tested, 0.33% active; AID 1415; in the data active = binding response below about 49% or above about 150%; inactive = in between;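 also: fluorescent Galphao activated with aluminum fluoride binding bead-coupled RGS4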
Avidin fluor: avidin bead compound fluorescence profile. Avidin beads, compound fluorescence 488/530 nm, flow cytometry; stronger effect = higher value. fluorescence (KMESF) at 10 µM. 220,000 tested, 0.38% active; in the data active = fluorescence above about 47
RGS16-Gao: regulators of human RGS16-Galphao interaction. 220,000 tested, 0.38% active. binding response (% of control), % at 10 µM. bead-based flow cytometry RGS16-Galphao binding, fluorescence; actives lie on both sides. O15492+P09471. AID 1441; call rule not given here;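 also: Galphao activated by GDP with aluminum fluoride before binding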
Target sequence (O15492 whole entry, looked up): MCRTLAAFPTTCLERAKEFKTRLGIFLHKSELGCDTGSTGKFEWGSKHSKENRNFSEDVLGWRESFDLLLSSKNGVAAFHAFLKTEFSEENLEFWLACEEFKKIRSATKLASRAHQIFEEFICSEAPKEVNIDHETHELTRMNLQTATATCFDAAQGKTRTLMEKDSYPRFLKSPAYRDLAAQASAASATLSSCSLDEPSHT
Target sequence (P09471 whole entry, looked up): as the sequence (P09471 whole entry, looked up) above
RGS7-Gao reg: human RGS7-Galphao interaction regulation; AID 1439; Multiplexed bead flow cytometry, RGS7-Galphao binding; actives lie on both sides; 220,000 tested, 0.35% active; binding response (% of control), % at 10 µM; in the data active = binding response below about 49% or above about 150%; inconclusive = no clear call, values can overlap the other calls; inactive = in between;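 also: fluorescent Galphao held in activated GDP-AlF4 state binding bead-coupled RGS7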
Numbers without * were called inactive; ? = inconclusive; / = no result given; [ ] = dose if it differs, or a comment. Hits are enriched below; roughly 1.2% of the tested compounds scored in any of these assays.

SMILES | GSH fluor | RGS8-Gao | RGS4-Gao reg | Avidin fluor | RGS16-Gao | RGS7-Gao reg
COc1cc(OC)c(-c2nc3c[n+](CC(=O)c4ccccc4)ccc3n2C)cc1OC | 36 | 97.8 | 102.2 | 8 | 86.8 | 101.0
Oc1ccc(N=Cc2ccc(-c3cccs3)s2)cc1 | 10 | 98.7 | 104.5 | 47* | 102.0 | 105.5
COc1ccc(NC(=O)c2ccccn2)cc1OC | 9 | 93.7 | 87.1 | 12 | 91.2 | 84.2
CC(c1ccccc1F)n1cc(C(=O)NCCCc2nc3ccccc3[nH]2)nn1 (configuration not stated) | 18 | 106.0 | 103.8 | 10 | 115.7 | 100.7
Nn1c(-c2ccccc2Cl)nnc1-c1ccccc1Cl | 102* | 106.4 | 119.2 | 8 | 108.0 | 112.7
C/C=C/C(=O)Nc1cccc(C2=NOC3(C2)C[C@H](C(N)=O)N(C(=O)c2ccccc2C(=O)c2ccccc2)C3)c1 (some centres not stated) | / | 99.4 | 98.3 | 8 | 101.2 | ?
CN(Cc1ccon1)C(=O)CC1C(=O)NCCN1CC1CCCCC1 (configuration not stated) | 16 | 101.0 | 100.6 | 11 | 103.3 | 99.0
COc1ccc2c(CC(=O)OCC(=O)Nc3sc4c(c3C#N)CCC(C)C4)coc2c1 (configuration not stated) | 11 | 102.8 | 99.6 | 13 | 101.9 | 98.2
O=C(COC(=O)c1ccc2c(c1)OCO2)NCc1ccc2c(c1)OCO2 | 14 | 103.2 | 124.0 | 7 | 125.8 | 112.5
COc1cc(OC)c(-c2c3cc(O)c(=O)cc-3oc3cc(O)c(O)cc23)cc1OC | 283* | 32.2* | 36.8* | -1 | 30.1 | -3.2*
O=c1[nH]c(-c2ccccn2)nc2ccccc12 | 62 | 98.2 | 96.8 | 6 | 96.4 | 100.2
O=C(c1ccccc1F)N1CCN(c2ccc([N+](=O)[O-])c(NCC3CCCO3)c2)CC1 (configuration not stated) | 10 | 98.2 | 98.9 | 6 | 100.7 | 98.3
Cc1ccc(OCCN2CCN(C(=O)CCC(=O)Nc3nnc(CC(C)C)s3)CC2)cc1 | / | 97.7 | 98.6 | 10 | 98.8 | ?
CCOC(=O)C1C(c2cccc([N+](=O)[O-])c2)C2C(=O)NN=C2CC1(C)O (configuration not stated) | 15 | 101.3 | 101.2 | 11 | 105.7 | 103.5
O=C(NNC1=NCCC1)c1ccc(Br)cc1 | 261* | 136.2 | 115.0 | 5 | 213.5 | 111.0
Cc1cc(C)nc(N2CCCC(C(=O)NC(C)C)C2)n1 (configuration not stated) | 17 | 103.6 | 100.5 | 11 | 108.3 | 98.7
Cc1ccc2nc3c(cc2c1)c(NC(=O)c1ccccn1)nn3CC(C)C | 25 | 106.3 | 105.6 | 62* | 111.3 | 111.5
COc1ccccc1NC(=O)Cn1nnc2sc3c(c2c1=O)CC(C)(C)OC3 | / | 99.3 | 95.7 | 3 | 99.1 | ?
CC(=O)Oc1ccccc1N1C(=O)c2ccc(C(=O)O)cc2C1=O | 45 | 91.0 | 96.2 | 3 | 32.9 | 93.8
CC(C)CCNC(=O)C(CC(C)C)N(Cc1ccc2c(c1)OCO2)C(=O)c1snc(C(N)=O)c1N (configuration not stated) | 24 | 97.6 | 98.0 | 12 | 92.9 | 99.0
CCCC(=O)Nc1nc(C)c(-c2csc(Nc3cc(OC)ccc3OC)n2)s1 | 22 | 100.7 | 106.7 | 80* | 102.5 | 121.2
FC(F)(F)c1nnc2ccc(N3CCCC3)nn12 | 34 | 101.5 | 103.4 | 16 | 105.8 | 103.9
Nc1nc2ccc(O)cc2s1 | 187* | 101.8 | 95.4 | 5 | 102.3 | 101.3
Cc1nnn(-c2nonc2N)c1C(=O)NNC(=O)c1ccc(Cl)c(Cl)c1 | 14 | 103.7 | 100.7 | 10 | 103.0 | ?
Cc1ccc(C(=O)Nc2ccc(Br)cc2)cc1S(=O)(=O)Nc1ccccn1 | 13 | 100.3 | 102.6 | 13 | 102.5 | 102.0
SMILES | GSH fluor | RGS8-Gao | RGS4-Gao reg | Avidin fluor | RGS16-Gao | RGS7-Gao reg
CCN(CC)S(=O)(=O)c1cccc(NC(=O)COC(=O)c2ccc(Br)o2)c1 | 255* | 92.1 | 98.0 | 4 | 60.2 | 100.0
COC(=O)C(=O)/C=C(\O)c1c(C)cc(C)cc1C | / | 101.8 | 100.5 | 7 | 103.2 | ?
O=C(NCc1cccs1)C1CCN(S(=O)(=O)c2ccccc2F)CC1 | / | 97.7 | 95.2 | 5 | 94.3 | ?
CCOC(=O)/C(C#N)=N/Nc1ccccc1C#N | / | 98.2 | 113.6 | 47* | 105.1 | ?
CCCOC(=O)c1ccc(NC(=O)c2ccoc2C)cc1 | 27 | 97.8 | 97.9 | 51* | 100.3 | 105.8
CC(C)Nc1c(N)c(=O)oc2ccccc12 | 253* | 100.3 | 98.9 | 7 | 97.5 | 104.1
CCOC(=O)c1c(CC(C)C)csc1NC(=O)COC(=O)c1cc(OC)c(OC)cc1[N+](=O)[O-] | 11 | 98.9 | 100.6 | 22 | 106.2 | 100.5
O=C(CCN1CCCCC1)Nc1ccc(Br)cc1 | 20 | 102.2 | 103.9 | 49* | 102.7 | 107.7
O=C1CCCCCN1Cc1nnc(SCc2nc3ccccc3s2)n1-c1ccccn1 | 257* | 100.8 | 102.6 | 8 | 108.3 | 106.3
CCc1nnc(NC(=O)C2CCCN2C(=O)NC2CCCCC2)s1 (configuration not stated) | 262* | 100.3 | 101.7 | 8 | 99.8 | 102.3
CC(Nc1n[nH]c(=O)[nH]c1=O)C(=O)N/N=C/c1cccs1 (configuration not stated) | 15 | 99.4 | 101.9 | 8 | 98.1 | 96.9
Nc1ccc(CSc2ccc(Cl)cc2)cc1 | 14 | 101.2 | 98.0 | 13 | 103.4 | ?
Cc1nnc(-c2cnn(C)c2N)n1Cc1ccccc1F | 270* | 102.6 | 103.8 | 6 | 107.6 | 96.6
CCOCCCNC(=O)CSc1ccccc1 | 37 | 98.6 | 98.0 | 51* | 97.3 | 104.4
CN(C)c1ccc(C2NCCS2)cc1 (configuration not stated) | 11 | 47.0* | 15.2* | 9 | 21.1* | 27.4*
CC1CCN(C(c2ccc(N(C)C)cc2)c2nnnn2Cc2ccc(F)cc2)CC1 (configuration not stated) | 251* | 106.0 | 102.8 | 7 | 102.0 | 98.9
CC(C)CNC(=O)COC(=O)CCC(=O)c1ccc(Cl)cc1 | 12 | 95.9 | 96.4 | 7 | 81.4 | 98.7
NC(N)=NC(N)=Nc1ccc2ccccc2c1 | 12 | 95.0 | 100.8 | 6 | 100.1 | 98.7
Cc1cc(C(=O)NCC(=O)OC(C(=O)Nc2cc(C(F)(F)F)ccc2Cl)c2ccccc2)ccc1[N+](=O)[O-] (configuration not stated) | 257* | 100.7 | 100.6 | 7 | 104.4 | 101.9
Cc1cccc(C(=O)OCC(=O)Nc2ccc(N3CCCCC3)cc2)c1O | 24 | 101.0 | 98.1 | 25 | 98.6 | 97.9
C/C(=N\Nc1ccc(C(=O)O)cc1)c1ccc(S(=O)(=O)NCc2ccco2)cc1 | / | 98.0 | 98.9 | 6 | 100.8 | ?
c1coc(CNC2CCCCCCC2)c1 | 11 | 69.0 | 91.0 | 84* | 110.6 | 140.8

Screens: PubChem, NMMLSC
